Among all 220,000 compounds or so, about 770 (0.35%) were called active. No stated cut-off is given here; in the data, active means activation above about 11%; inactive means the rest. What follows is part of a selection rich in actives, with near analogues and random picks from the rest.
Molecular target: Sphingosine 1-phosphate receptor 4 (Homo sapiens) (UniProt O95977)
Test: activators of human S1P4 receptor – cell-based, primary screen (AID 1509);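 further: 0% = DMSO vehicle and 100% = reference agonist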
Settings: S1P4-expressing cell line, agonist reporter assay; at 4.98 µM; stronger effect = higher value

Sphingosine 1-phosphate receptor 4 (Homo sapiens), sequence (O95977 whole entry, looked up): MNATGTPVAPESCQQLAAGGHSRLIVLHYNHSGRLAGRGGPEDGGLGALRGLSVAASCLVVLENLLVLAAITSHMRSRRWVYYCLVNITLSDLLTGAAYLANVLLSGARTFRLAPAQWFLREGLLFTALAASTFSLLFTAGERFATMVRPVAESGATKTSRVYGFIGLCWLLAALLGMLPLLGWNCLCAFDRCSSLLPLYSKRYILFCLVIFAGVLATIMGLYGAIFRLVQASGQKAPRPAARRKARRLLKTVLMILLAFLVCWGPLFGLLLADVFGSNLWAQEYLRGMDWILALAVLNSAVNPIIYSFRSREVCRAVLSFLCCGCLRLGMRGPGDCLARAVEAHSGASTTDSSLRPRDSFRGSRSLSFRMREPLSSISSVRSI

Compound | activation
O=C(CCCn1c(SCC(=O)c2ccc(F)cc2)nc2ccccc2c1=O)NCc1ccco1 | 30.4% (active)
C=CCNC(=O)c1ccccc1NC(=O)c1ccc(Cl)c(S(=O)(=O)Nc2cccc(C)c2C)c1 | 2.53% (inactive)
COc1cccc2c1CCC(NC(C)=O)C2=O (centres undefined) | 1.12% (inactive)
CC(C)(C)c1ccc(/C=C2\Oc3c(ccc(O)c3CN3CCN(CCO)CC3)C2=O)cc1 | 0.44% (inactive)
O=C1CCCc2nn(-c3ccccc3)nc21 | -2.78% (inactive)
O=C1COc2ccc(C(=O)COC(=O)C3CC(O)CN3S(=O)(=O)c3ccc(Cl)cc3)cc2N1 (centres undefined) | 1.17% (inactive)
Cc1cc(C)c(C#N)c(SCc2ccccc2C(=O)O)n1 | 0.52% (inactive)
CCCc1nc(SCC(=O)Nc2ccccc2OC)c2c(=O)n(C)c(=O)n(C)c2n1 | -0.79% (inactive)
COC(=O)c1c(NC(=O)CN2C(=O)NC(CCc3ccccc3)C2=O)sc2c1CCCCC2 (centres undefined) | 0.65% (inactive)
O=C(O)C1C2CC2CN1C(=O)c1ccc(Cl)cc1Cl (centres undefined) | 0.08% (inactive)
N#Cc1c(NC(=O)C2CC(Cl)=CCC2C(=O)O)sc2c1CCCCC2 (centres undefined) | 0.41% (inactive)
N/C(=N\OC(=O)c1ccc([N+](=O)[O-])cc1)c1ccccn1 | -0.02% (inactive)
Cc1cc(C(=O)NNC(=O)CCC2CCCCC2)c(C)o1 | 0.49% (inactive)
CC(=O)c1cccc(NC(=O)Nc2ccc(C)cc2)c1 | -3.97% (inactive)
COCCNC(=O)c1ccc(-n2c(SCc3cccnc3)nc3ccccc3c2=O)cc1 | 1.25% (inactive)
COc1ccc(C2CC(c3cccs3)=NN2c2ccc(F)cc2)cc1OC (centres undefined) | 19.4% (active)
COc1ccc(C2CC(c3cccs3)=NN2c2nc(C)c(C(C)=O)s2)cc1OC (centres undefined) | 2.99% (inactive)
Cc1ccc(NC(=O)Nc2ccccc2)c(Br)c1 | 19.4% (active)
Cc1ccc(N2C(=O)C(Cc3ccccc3)NC2=S)cc1 (centres undefined) | -4.7% (inactive)
Cc1ccc(SCC(=O)Nc2ccc3c(c2)OCCO3)cc1 | -0.03% (inactive)
CCn1nnnc1SCC(=O)c1ccc(C)cc1C | -0.47% (inactive)
O=S(=O)(Nc1ccc(Cl)cn1)c1cnc(Cl)c(Br)c1 | 0.57% (inactive)
Cc1ccccc1N1CCN(Cc2nc(Cc3ccccc3F)no2)CC1 | 0.64% (inactive)
CCn1c(N)c(Br)c(=O)[nH]c1=O | 0.16% (inactive)
O=C(COC(=O)c1ccco1)NCc1ccc(Cl)cc1 | 0.62% (inactive)
COc1ccc(CN2CN(C3CCCC3)CSC2=S)cc1 | -0.49% (inactive)
N#C/C=C(/c1ccc(F)cc1)N1CCOCC1 | -1.05% (inactive)
CN(C)S(=O)(=O)c1cc(NC(=O)CN2C(=O)NC3(CCCc4ccccc43)C2=O)ccc1Cl (centres undefined) | 0.63% (inactive)
CC1CCCN(CC(O)COc2ccc3c(c2)OCO3)C1 (centres undefined) | 0.61% (inactive)
